A short description of assay [1]: GFP-Q80 aggregate reduction, neuronal-like cells, cell-based, NGF-treated PC12, GFPQ80 (AID 1614).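 Note: lower means fewer inclusions and 0 means no inclusions at all.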 As to conditions: PC12 NGF-treated GFP-polyQ80 inclusion reduction.
A short description of assay [2]: compounds altering circadian rhythm period length – cell-based, LOPAC library, luminescence reporter (AID 2774).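 Note: values are relative to mean of DMSO wells on each plate.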 As to conditions: circadian reporter cells, at 7 µM, actives lie on both sides.
The test system of assay [3] is Hepatitis C virus NS3 helicase. Briefly: blockers of NS3h binding to ssDNA – biochemical, fluorescence polarization, LOPAC1280 library, primary screen (AID 687035; in the data active = inhibition above about 37%). As to conditions: Purified HCV NS3 helicase, Cy5-dT15 ssDNA binding fluorescence polarization; stronger effect = higher value; concentration not given here. On the technique in general: Fluorescence polarisation rises when a labelled molecule tumbles more slowly, as on binding a larger partner.

A short description of assay [4]: compounds altering Cy5-DNA-NS3h complex signal – biochemical, LOPAC1280, artefact control for HCV NS3 helicase inhibitor project (AID 687037). As to conditions: Cy5-DNA-NS3h complex fluorescence interference counterscreen. In general terms: A counterscreen serves to expose hits that act by an unwanted route or on another target.
Assay [5] in a line: viability loss in pontine glioma line – cell-based, SU-DIPG-XVII, MIPE5.0, CellTiter-Glo, qHTS, dose response (AID 1347060; cut-off not given, nearly all actives have AC50 up to about 26 µM). To be noted: CellTiter-Glo ATP luminescence. (ATP-based viability assays read luminescence as a measure of living cells.)
Assay [6] is described as follows: viability loss in pontine glioma line – cell-based, JHH-DIPG-1, MIPE4.0, CellTiter-Glo, qHTS, dose response (AID 1347062; cut-off not given, nearly all actives have AC50 up to about 27 µM;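 for AC50: cells exposed to compound for two days before readout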). As to conditions: JHH-DIPG-1 viability, CellTiter-Glo ATP luminescence.
The nature of assay [7]: viability loss in pontine glioma line – cell-based, SU-DIPG-XXV, MIPE5.0, CellTiter-Glo, qHTS, dose response (AID 1347065; cut-off not given, nearly all actives have AC50 up to about 26 µM;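 note: cells exposed to compound for 48 hours before ATP readout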). As to conditions: CellTiter-Glo ATP luminescence.
The nature of assay [8]: growth inhibition of DIPG cells – cell-based, MIPE4.0 library, CellTiter-Glo luminescence, qHTS (AID 1347066; cut-off not given, nearly all actives have AC50 up to about 30 µM;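 note: cells exposed to compound for 48 hours before readout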). As to conditions: SU-DIPG-VI viability, CellTiter-Glo ATP luminescence.
Assay [9] in a line: JHH-DIPG-1 glioma cell viability, MIPE5.0 library, CellTiter-Glo luminescence, qHTS (AID 1347067; cut-off not given, nearly all actives have AC50 up to about 26 µM;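 note: cells exposed to compound for 48 hours before readout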). To be noted: JHH-DIPG-1 glioma viability, CellTiter-Glo ATP luminescence.
The nature of assay [10]: growth inhibition of DIPG cells – cell-based, MIPE5.0 library, qHTS (AID 1347068; cut-off not given, nearly all actives have IC50 up to about 30 µM). As to conditions: SU-DIPG-XXV viability.
Assay [11] can be described thus: blockers of cellular phospholipid synthesis – cell-based, LOPAC library, screen 4, primary screen (AID 1347384). As to conditions: animal cells, phospholipid biosynthesis inhibition screen; at 10 µM.
Assay [12] is described as follows: viability loss in pontine glioma line – cell-based, SU-DIPG-XIII, MIPE4.0, CellTiter-Glo, qHTS, dose response (AID 1347061; cut-off not given, nearly all actives have AC50 up to about 37 µM;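 note: cells exposed to compound for 48 hours before readout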). As to conditions: CellTiter-Glo ATP luminescence.
Assay [13] is described as follows: growth inhibition, single agent or in combination, cell-based, chromothripsis tumors, cisplatin or BGB combos (AID 1671449; in the data active = inhibition above about 80%;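 note: cells exposed for 96 hours; 0% = vehicle DMSO and 100% = killing by high DMSO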). As to conditions: LFS_MB_P medulloblastoma cells.
Assay [14] is described as follows: growth inhibition, single agent and combos, cell-based, chromothripsis tumors, cisplatin or BGB combos (AID 1671450; in the data active = inhibition above about 80%;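 note: cells exposed to compound for four days; 0% = vehicle DMSO and 100% = cell killing by high DMSO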). As to conditions: HDN33 neuroblastoma cells, stronger effect = higher value.
Assay [15] can be described thus: growth inhibition, single agents and combos, LFS_MB_1R, cell-based, cisplatin or BGB combos, synergistic combos for chromothripsis tumors (AID 1671452; in the data active = inhibition above about 80%;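 note: cells exposed for 96 hours before readout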). To be noted: LFS_MB_1R medulloblastoma cells, stronger effect = higher value.
Assay [16] in a line: growth inhibition, single agents and combos, HTB85, cell-based, BGB or cisplatin IC20 combos, synergistic combos for chromothripsis tumors (AID 1671453; in the data active = inhibition above about 80%;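 note: cells exposed for 96 hours before readout; 0% = vehicle DMSO and 100% = high DMSO killing control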). To be noted: HTB85 osteosarcoma cells, drug combinations, stronger effect = higher value.
Assay [17] in a line: growth inhibition, MDA-MB-436, cell-based, BGB or cisplatin combos, synergistic combos for chromothripsis tumors (AID 1671458).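 Note: cells exposed for 96 hours; 0% = vehicle DMSO and 100% = killing by high DMSO.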 As to conditions: MDA-MB-436 breast carcinoma growth inhibition, drug combinations, stronger effect = higher value.
Assay [18] in a line: BT084 cell growth, single and combined drugs, ICGC_MB145, cisplatin and BGB IC40 combos (AID 1671461; in the data active = inhibition above about 80%;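 note: cells exposed to drugs for 96 hours; 0% = vehicle DMSO and 100% = high DMSO full killing control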). To be noted: BT084 medulloblastoma cells, drug combinations, stronger effect = higher value.
Assay [19] in a line: RCMB18 cell growth, single agent and combined, cisplatin and BGB IC40 combos (AID 1671462; in the data active = inhibition above about 80%;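 note: cells exposed to compound for four days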). To be noted: RCMB18 medulloblastoma cells, stronger effect = higher value.
Assay [20] in a line: CRL1545 cell growth, single agent and combined, cisplatin and BGB IC20 combos (AID 1671464; in the data active = inhibition above about 80%;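 note: cells exposed to compound for 96 hours before readout; 0% = vehicle DMSO and 100% = high DMSO killing control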). To be noted: CRL1545 osteosarcoma cells, stronger effect = higher value.
[21] abbreviates: measured here: combination with BGB IC40, at 0.05 µM.
[22] abbreviates: measured here: with BGB IC20 combination, at 0.5 µM.
The mark [23] stands for this setting: measured here: with cisplatin IC20 combination, at 0.5 µM.
Where [24] appears, read: measured here: combination with cisplatin, at 0.5 µM.

Values joined by “and” are separate entries in the source; they are usually repeats but may differ in a detail not shown here. Equal values may be shown once. Inconclusive results are not listed. Active and inactive are the calls of the source. Unless noted, the rule behind the calls is not given here.

The term inhibition denotes the change of the read-out against control, counted positive when it falls. What is called AC50 is the midpoint of the concentration-response curve, whichever way the signal moves. Regarding `CC(C)NCC(O)c1ccc(O)c(O)c1` (stereo not drawn), in [1], the inclusion score is 2. Besides, the period change in [2] is -0.07 hour (inactive) and 0.21 hour (inactive). For the same compound, the inhibition in assay [3] was -3% (inactive). Also, the fluorescence ratio (interference) in assay [4] is 1 (inactive). Besides, the compound was classed as inactive in assay [5], in assay [7], in assay [8], in [9], in assay [10] and in [11]. Moreover, in assay [6], the AC50 was 1480 nM (active).

`Nc1nc2c(ncn2COCCO)c(=O)[nH]1` had an inclusion score in assay [1] of 2. For the same compound, the period change in assay [2] is -0.035 h (inactive). Besides, the inhibition in assay [3] is -2% (inactive); in [13] (at 0.5 µM, stronger effect = higher value) it was -27.5% (inactive) and -23.8% (inactive); in assay [13] (measured here: combination with BGB IC20, at 0.005 µM), -0.211% and -20%; in assay [13] (measured here: combination with BGB IC40, at 0.005 µM), -37.2% and -37.3%; in assay [13] (setting [21]) it was -22.3% and -50.5%; in assay [13] (measured here: combination with cisplatin, at 0.5 µM, stronger effect = higher value) it was -35.1% and -39.9%. In addition, the inhibition in assay [13] (measured here: combination with cisplatin, at 5 µM, stronger effect = higher value) was -19.1% and -38.4%; in [14] (BGB combo, at 5 µM) it was -39.6% and -25.3%; in assay [14] (at 0.5 µM), -44.3% (inactive) and -13.8% (inactive); in [14] (cisplatin combo, at 5 µM) it was -30.4% and 3.02%; in assay [14] (setting [22]), -44% and -16%; in assay [14] (setting [23]), -44.9% and -2.15%. The inhibition in [14] (single agent, at 5 µM) was -49.5% and 10.3%; in assay [15] (at 0.5 µM), -33.9% (inactive) and -12.8% (inactive); in assay [15] (setting [21]) it was -30% and -19.3%; in assay [15] (setting [24]), -22.8% and -6.62%; in assay [15] (measured here: combination with cisplatin, at 5 µM), -40.1% and -62.2%; in [16] (at 0.5 µM), -30.1% (inactive) and -6.85% (inactive). For the same compound, the inhibition in assay [16] (measured here: with BGB IC20, at 0.5 µM) is -40.8% and -11.5%; in assay [16] (measured here: with BGB IC20, at 5 µM) it was -33.7% and -9.07%; in assay [16] (measured here: with cisplatin IC20, at 0.5 µM), -27.1% and -11.3%; in assay [16] (measured here: with cisplatin IC20, at 5 µM), -43.1% and -41.4%; in assay [16] (single agent, at 5 µM) it was -42.6% and 2.37%; in assay [17] (at 0.5 µM), -28.5% (inactive) and -3.5% (inactive). The inhibition in assay [17] (measured here: BGB combination, at 0.5 µM) is -28% and -11%; in assay [17] (measured here: BGB combination, at 5 µM), -21.3% and -10.7%; in assay [17] (measured here: cisplatin combination, at 0.5 µM), -47.5% and -0.282%; in assay [17] (measured here: cisplatin combination, at 5 µM) it was -36.3% and -17.4%; in assay [18] (at 0.5 µM), -21.3% (inactive) and -1.95% (inactive); in assay [18] (cisplatin combination, at 0.5 µM), -12.5% and -17.2%. Besides, the inhibition was -6.79% and -8.03% in [18] (cisplatin combination, at 5 µM); -1.08% and -21.3% in assay [18] (measured here: BGB IC40 combination 0.05 uM, at 0.05 µM); -0.642% and -9.5% in [18] (single agent, at 5 µM); -24.6% (inactive) and -1.99% (inactive) in assay [19] (at 0.5 µM); -16.8% and -20.6% in [19] (cisplatin combo, at 5 µM); -28.4% and 4.2% in assay [19] (measured here: BGB IC40 combination, at 0.05 µM). For the same compound, the inhibition in assay [19] (setting [24]) was -35.4% and 12.7%; in [19] (single agent, at 5 µM), -21.5% and -6.99%; in [20] (at 0.5 µM) it was -37.7% (inactive) and -21.2% (inactive); in assay [20] (setting [22]), -17.4% and -24.8%; in assay [20] (setting [23]), -51.3% and -21.4%; in assay [20] (single agent, at 0.05 µM), -59.2% and 3.53%. In addition, the inhibition in [20] (single agent, at 5 µM) was -38.1% and -22.9%. Moreover, in [4], the fluorescence ratio (interference) was 1 (inactive). In addition, the compound was called inactive in [5], in assay [12], in [6], in assay [7], in [9] and in [10]. Besides, in assay [11], the result was inactive.

With `CCN(CC)CCCC(C)Nc1ccnc2cc(Cl)ccc12` (stereo not drawn), the inclusion score in assay [1] is 2. Further, the period change in assay [2] was 0.02 h (inactive). Also, the inhibition in assay [3] was -3% (inactive). For the same compound, the fluorescence ratio (interference) in assay [4] is 1 (inactive). The AC50 in [12] is 8.33 nM (active). In addition, the call in assay [7], in assay [9], in assay [10] and in assay [11] was inactive.

In assay [1], `CC1=C(CC(=O)O)c2cc(F)ccc2/C1=C\c1ccc(S(C)=O)cc1` (stereo not drawn) gave an inclusion score of 2. In addition, the period change in assay [2] was 0.265 h (inactive). Also, in [3], the inhibition is 1% (inactive). In addition, in [4], the fluorescence ratio (interference) was 1 (inactive). Besides, the result in assay [5], in [7], in assay [8], in assay [9], in assay [10] and in assay [11] was inactive. Also, the AC50 in [12] was 20900 nM (active).

Regarding `CCC(C)(C)C(=O)O[C@H]1C[C@@H](C)C=C2C=C[C@H](C)[C@H](CC[C@@H]3C[C@@H](O)CC(=O)O3)[C@H]21`, the call in [12] and in assay [10] was inactive.

`CN1C(C(=O)Nc2ccccn2)=C(O)c2ccccc2S1(=O)=O` had an inclusion score in assay [1] of 2. For the same compound, in assay [2], the period change is -0.07 h (inactive). Moreover, in assay [3], the inhibition is -1% (inactive). In addition, in assay [4], the fluorescence ratio (interference) was 1 (inactive). In addition, the outcome in assay [5], in assay [12], in assay [6], in assay [7], in [8] and in [9] was inactive. For the same compound, the compound was classed as inactive in assay [10] and in [11].

Values taken from PubChem BioAssay.
